This note sets out measurements from PubChem BioAssay (NCI).

This is part of a sample that, as a whole, favours compounds with a hit. Of some 83,000 tested, about 20% had one in any assay.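 In brief: 96-well plates, 48 h treatment, single concentration, percent growth endpoint.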 A number with no mark means an inactive call. The source made the active and inactive calls. Rule for the calls: active = growth percent below 10; inactive = the rest.

One assay has as its system MCF7 breast. The assay can be described thus: NCI-60 one-dose screen, 48 h (100 = growth as untreated, 0 = no growth, -100 = all killed). The note with it: 10 µM unless noted.
On to `CNC(=O)c1cc(N2CCc3cc(NC(=O)Nc4ccc(N5CCN(C)CC5)c(C(F)(F)F)c4)ccc32)ccn1`, for which the growth is -2.1% (active).

With `C=C(C)[C@@H]1CC[C@]2(COCCCNCCCN)CC[C@]3(C)[C@H](CC[C@@H]4[C@@]5(C)CC[C@H](O)C(C)(C)[C@@H]5CC[C@]43C)[C@@H]12`, the growth was -75.4% (active).

As for `CN1CCN(Cc2ccc(NC(=O)c3cncc(C#Cc4cnc5ccc(OCC6COC6)nn45)c3)cc2C(F)(F)F)CC1`, the growth is -70.8% (active).

`CCN(CC)S(=O)(=O)c1ccc(-c2nc(C(Cl)Cl)nc3cc(-c4ccc(F)cc4)nn23)cc1`: the growth is 19.4%.

As for `O=C(COc1ccc(/C=C2\C(=O)Nc3ccc(F)cc32)cc1)Nc1ccccc1`, the growth was 89.8%.

In the case of `CN1CCN(c2ccc(Nc3nc(NCCCNS(=O)(=O)c4ccc(F)cc4)c4sccc4n3)cc2)CC1`, the growth is 31.2%.

Consider `COc1cccc(N2CCN(C3=C(Cl)C(=O)c4ncccc4C3=O)CC2)c1`, for which the growth is 19.1%.

For `C#CCOc1cccc(-c2nc(N)nc(Nc3ccccc3SSc3ccccc3Nc3nc(N)nc(-c4cccc(OCC#C)c4)n3)n2)c1`, the growth is 61.2%.

Consider `O=C(CSc1nnc(-c2ccc(Cl)cc2)n1-c1ccccc1)Nc1ccc(Cl)cc1`, for which the growth is 53.3%.

Take `NC(=O)n1c(=O)n(-c2cccc(C(F)(F)F)c2)c(=O)c2cc(-c3ccc(F)cc3F)ccc21`: the growth is 0.6% (active).

As for `C#CCOc1ccc(/C=N/Nc2nc(-c3ccc(OC)cc3)cs2)cc1`, the growth is 69.8%.

Regarding `O=C(CSc1nnc(-c2ccc(Cl)cc2)n1-c1ccccc1)Nc1ccccc1Cl`, the growth is 66.4%.

For `CCOC(=O)c1c(NC(=O)c2cccc(C(F)(F)F)c2)sc2c3c(ccc12)OCN(C)C3`, the growth was -81.9% (active).

In the case of `CN1CCN(Cc2ccc(NC(=O)c3cncc(C#Cc4cnc5ccc(OCCCS(C)(=O)=O)nn45)c3)cc2C(F)(F)F)CC1`, the growth was -12.8% (active).

As to `CCOC(=O)c1c(NCC(=O)Nc2cccc([N+](=O)[O-])c2)sc(C(C)=O)c1C`, the growth is -9.04% (active).

For `N#Cc1c(-c2cccs2)cc(-c2cnccn2)nc1SCC(=O)N/N=C/c1ccccc1`, the growth was 19.4%.

With `CN1CCN(Cc2ccc(NC(=O)c3cncc(C#Cc4cnc5ccc(O[C@@H]6CCOC6)nn45)c3)cc2C(F)(F)F)CC1`, the growth was -68.1% (active).

With `O=C(CCCCCCNC(=O)c1csc(Br)n1)NO`, the growth is 26.7%.

On to `O=C(NCCNc1cc(-c2cn(-c3ccccc3)nc2-c2cccc(O)c2)ccn1)Nc1cc(C(F)(F)F)cc(C(F)(F)F)c1`, for which the growth is 87.2%.

For `COC(=O)c1ccc(NC2=C(Cl)C(=O)c3nc(C)ccc3C2=O)cc1`, the growth was 30.5%.

Take `CCOP(=O)(OCC)OC[C@]12CCC(C)(C)C[C@H]1C1=CC[C@@H]3[C@@]4(C)CC[C@H](OP(=O)(OCC)OCC)C(C)(C)[C@@H]4CC[C@@]3(C)[C@]1(C)CC2`: the growth is 28.1%.

For the compound `C/C(=N/N)c1nnn(-c2ccc(Br)cc2)c1C`, the growth was 77.6%.

Take `O=C(N/N=C\c1ccc(F)cc1)c1ccc2nc(-c3ccc(Br)cc3)[nH]c2c1`: the growth is 9.41% (active).

For `O=C1Nc2ccc(F)cc2/C1=C\C(=O)c1ccc(NS(=O)(=O)c2ccccc2)cc1`, the growth was 22.5%.

On to `CCCCCc1ccc(S(=O)(=O)Nc2cc(-c3csc(N)n3)ccc2OC)cc1`, for which the growth was 66.1%.

Regarding `CN1CCN(c2ccc(Nc3nc(NCCNS(=O)(=O)c4ccc5ccccc5c4)c4sccc4n3)cc2)CC1`, the growth is 32.9%.

`CCn1c2ccc(/C=N/N(C)S(=O)(=O)CCN(C)C)cc2c2cc(/C=N/N(C)S(=O)(=O)CCN(C)C)ccc21`: the growth was 22.1%.

Another assay relates to HCT-116 colon. Described as above. The note with it: 10 µM unless noted.
With `N#C/C(=C\c1ccc(-c2ccc(Cl)cc2)o1)C(=O)Nc1ncc(Cc2ccc(Br)cc2)s1`, the growth was -33% (active).

`O=C(COc1ccc(/C=C2\C(=O)Nc3ccc(Cl)cc32)cc1)Nc1ccc(Cl)cc1`: the growth was 15.9%.

Consider `CC(O)c1cccc(/C(N)=N/C(N)=N/c2nc3ccccc3s2)c1` (configuration not stated), for which the growth was 70.1%.

Regarding `O=C(CN1CCN(c2cc(=O)[nH]c3ccc(F)cc23)CC1)N(c1ccccc1)c1ccccc1`, the growth was 98%.

Turning to `Cn1c(SCC(=O)c2ccc(Br)cc2)nc2ccccc2c1=O`, the growth is 86.1%.

Turning to `NC(N)=NS(=O)(=O)c1ccc(N=Nc2c(N)nn(-c3ccc([N+](=O)[O-])cc3[N+](=O)[O-])c2N)cc1`, the growth is 101%.

For `Cc1cc2nc3c4cc(C#N)ccc4n(CCN(C)C)c3nc2cc1C`, the growth is -33.3% (active).

Turning to `O=C(CCCCCCN1CC(=O)N2[C@@H](c3cccs3)c3[nH]c4ccccc4c3C[C@H]2C1=O)NO`, the growth was 60.5%.

In the case of `O=C(CSc1nc2ccccc2c(=O)n1CCc1ccccc1)Nc1ccc(S(=O)(=O)Nc2ccc(Cl)nn2)cc1`, the growth was 93.4%.

`CC1=C(C)C(=O)C(Nc2ccc(C)c(C)c2)=C(Br)C1=O`: the growth is 34.7%.

With `COc1cc(/C=C2/C(=O)Nc3ccc(Cl)cc32)ccc1OCc1ccc(Cl)cc1`, the growth was 47.9%.

In the case of `Cc1ccc2c(n1)C(=O)C(Cl)=C(Nc1ccc(C(C)C)cc1)C2=O`, the growth was -70.8% (active).

In the case of `CN1CCN(c2ccc(Nc3nc(NCCNS(=O)(=O)c4ccccc4)c4sccc4n3)cc2)CC1`, the growth was 96%.

Turning to `CNC(=O)c1cc(N2CCc3cc(NC(=O)Nc4ccc(N5CCN(C)CC5)c(C(F)(F)F)c4)ccc32)ccn1`, the growth is -47.2% (active).

In the case of `C=C(C)[C@@H]1CC[C@]2(COCCCNCCCN)CC[C@]3(C)[C@H](CC[C@@H]4[C@@]5(C)CC[C@H](O)C(C)(C)[C@@H]5CC[C@]43C)[C@@H]12`, the growth was -86.5% (active).

As for `CN1CCN(Cc2ccc(NC(=O)c3cncc(C#Cc4cnc5ccc(OCC6COC6)nn45)c3)cc2C(F)(F)F)CC1`, the growth was -78.6% (active).

`CCN(CC)S(=O)(=O)c1ccc(-c2nc(C(Cl)Cl)nc3cc(-c4ccc(F)cc4)nn23)cc1`: the growth was 28.6%.

As for `O=C(COc1ccc(/C=C2\C(=O)Nc3ccc(F)cc32)cc1)Nc1ccccc1`, the growth was 69%.

Consider `CN1CCN(c2ccc(Nc3nc(NCCCNS(=O)(=O)c4ccc(F)cc4)c4sccc4n3)cc2)CC1`, for which the growth is 20.8%.

Turning to `COc1cccc(N2CCN(C3=C(Cl)C(=O)c4ncccc4C3=O)CC2)c1`, the growth was 1.4% (active).

Take `C#CCOc1cccc(-c2nc(N)nc(Nc3ccccc3SSc3ccccc3Nc3nc(N)nc(-c4cccc(OCC#C)c4)n3)n2)c1`: the growth is 45.7%.

For `O=C(CSc1nnc(-c2ccc(Cl)cc2)n1-c1ccccc1)Nc1ccc(Cl)cc1`, the growth is 1.07% (active).

Take `NC(=O)n1c(=O)n(-c2cccc(C(F)(F)F)c2)c(=O)c2cc(-c3ccc(F)cc3F)ccc21`: the growth was 2.24% (active).

Take `C#CCOc1ccc(/C=N/Nc2nc(-c3ccc(OC)cc3)cs2)cc1`: the growth is 71.4%.

For `O=C(CSc1nnc(-c2ccc(Cl)cc2)n1-c1ccccc1)Nc1ccccc1Cl`, the growth is 12.1%.

For the compound `CCOC(=O)c1c(NC(=O)c2cccc(C(F)(F)F)c2)sc2c3c(ccc12)OCN(C)C3`, the growth is -89.4% (active).

On to `CN1CCN(Cc2ccc(NC(=O)c3cncc(C#Cc4cnc5ccc(OCCCS(C)(=O)=O)nn45)c3)cc2C(F)(F)F)CC1`, for which the growth is 1.88% (active).

In the case of `CCOC(=O)c1c(NCC(=O)Nc2cccc([N+](=O)[O-])c2)sc(C(C)=O)c1C`, the growth is -14.3% (active).

As for `N#Cc1c(-c2cccs2)cc(-c2cnccn2)nc1SCC(=O)N/N=C/c1ccccc1`, the growth is -23.6% (active).

Turning to `CN1CCN(Cc2ccc(NC(=O)c3cncc(C#Cc4cnc5ccc(O[C@@H]6CCOC6)nn45)c3)cc2C(F)(F)F)CC1`, the growth was -73.1% (active).

For the compound `O=C(CCCCCCNC(=O)c1csc(Br)n1)NO`, the growth is 3.29% (active).

In the case of `O=C(NCCNc1cc(-c2cn(-c3ccccc3)nc2-c2cccc(O)c2)ccn1)Nc1cc(C(F)(F)F)cc(C(F)(F)F)c1`, the growth is 89.5%.

For `COC(=O)c1ccc(NC2=C(Cl)C(=O)c3nc(C)ccc3C2=O)cc1`, the growth is 43.1%.

In the case of `CCOP(=O)(OCC)OC[C@]12CCC(C)(C)C[C@H]1C1=CC[C@@H]3[C@@]4(C)CC[C@H](OP(=O)(OCC)OCC)C(C)(C)[C@@H]4CC[C@@]3(C)[C@]1(C)CC2`, the growth was 18.5%.

As to `C/C(=N/N)c1nnn(-c2ccc(Br)cc2)c1C`, the growth was 103%.

For `O=C(N/N=C\c1ccc(F)cc1)c1ccc2nc(-c3ccc(Br)cc3)[nH]c2c1`, the growth is -21% (active).

In the case of `O=C1Nc2ccc(F)cc2/C1=C\C(=O)c1ccc(NS(=O)(=O)c2ccccc2)cc1`, the growth was 56.9%.

For `CCCCCc1ccc(S(=O)(=O)Nc2cc(-c3csc(N)n3)ccc2OC)cc1`, the growth is 95.1%.

Turning to `CN1CCN(c2ccc(Nc3nc(NCCNS(=O)(=O)c4ccc5ccccc5c4)c4sccc4n3)cc2)CC1`, the growth is 14.7%.

Consider `CCn1c2ccc(/C=N/N(C)S(=O)(=O)CCN(C)C)cc2c2cc(/C=N/N(C)S(=O)(=O)CCN(C)C)ccc21`, for which the growth is 14.3%.
